Values joined by “and” are separate entries in the source; they are usually repeats but may differ in a detail not shown here. Identical values can stand only once. More than one record can exist for a structure, and the calls need not agree. Active and inactive are the calls of the source. Rule for the calls: active = hit-call score of the fitted dose curve at least 0.9, where 1 is the maximum; inactive = score below 0.9.

The values that follow come from PubChem BioAssay (EPA / NIEHS).

Chain of Nuclear factor erythroid 2-related factor 2 (Homo sapiens) (Q16236 whole entry, looked up): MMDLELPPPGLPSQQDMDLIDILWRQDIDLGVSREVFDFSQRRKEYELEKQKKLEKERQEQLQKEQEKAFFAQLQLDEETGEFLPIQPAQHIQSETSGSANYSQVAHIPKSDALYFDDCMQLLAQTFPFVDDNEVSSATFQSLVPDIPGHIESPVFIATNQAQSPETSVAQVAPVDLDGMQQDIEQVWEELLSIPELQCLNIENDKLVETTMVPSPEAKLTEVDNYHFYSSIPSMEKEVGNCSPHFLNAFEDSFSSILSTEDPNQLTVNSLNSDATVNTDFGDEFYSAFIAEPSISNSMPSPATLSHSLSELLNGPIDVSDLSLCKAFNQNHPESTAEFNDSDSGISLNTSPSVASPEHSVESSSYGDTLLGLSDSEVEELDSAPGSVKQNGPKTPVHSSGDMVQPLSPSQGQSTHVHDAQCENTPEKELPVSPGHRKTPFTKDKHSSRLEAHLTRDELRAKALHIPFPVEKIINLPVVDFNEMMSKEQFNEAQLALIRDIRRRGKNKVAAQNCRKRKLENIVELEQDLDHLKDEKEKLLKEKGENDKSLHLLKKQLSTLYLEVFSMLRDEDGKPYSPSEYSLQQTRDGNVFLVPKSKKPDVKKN

Read-out in the test: Nuclear factor erythroid 2-related factor 2 (Homo sapiens) (UniProt Q16236)
Kind of test: LTEA_HepaRG_NFE2L2: Life Technologies and Expression Analysis (LTEA) Assay for Nuclear factor erythroid 2-related factor 2 (NFE2L2) Transcription Factor using HepaRG (AID 2283527).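 For outcome: TaqMan qRT-PCR transcript level normalised to ACTB GAPDH and POLR2A housekeeping genes.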 The note with it: mRNA level, 48 h; actives raise or lower the signal. On the procedure: LTEA_HepaRG is a cell based, multiplexed-readout assay that uses HepaRG, a human liver cell line, with measurements taken at 48 hours after chemical dosing on a 96-well plate.LTEA_HepaRG_NFE2L2 is one of 102 assay component(s) measured in the LTEA HepaRG cell culture assay. It is a marker of Inflammation/injury.Data from the assay component LTEA_HepaRG_NFE2L2 was analyzed into 1 endpoint. This assay endpoint, LTEA_HepaRG_NFE2L2, was analyzed with bidirectional fitting relative to DMSO as the negative control and baseline of activity. Using a type of inducible reporter, measures of mRNA induction for gain or loss-of-signal activity can be used to understand regulation of transcription factor activity. To generalize the intended target to other relatable targets, this assay endpoint is annotated to the dna binding intended target family, where the subfamily is basic leucine zipper.
A total of 1060 chemcials from the ToxCast library were tested in eight-point concentration-response experiments. Cell culture and cytotoxicity assays were conducted at Thermo Fisher Scientific's Custom Services facility (Madison, WI). A single lot of human HepaRG cells (Thermo Fisher Scientific, Frederick, MD) was used for the cell culture experiments. 96-well format collagen type I coated plates of human HepaRG cells were prepared using established methods. Briefly, cryopreserved HepaRG cells were thawed, plated at a density of approximately 100,000 cells/well in HepaRG Thaw, Plate, and General Purpose media (HPRG770, Thermo Fisher Scientific), and incubated for 48 hours. 0.5% DMSO was selected as vehicle control to balance the requisite need of DMSO in HepaRG cultures to maintain differentiation (for example, baseline metabolism, proportions of hepatocytes vs. cholangiocytes), while enabling further hepatic receptor pathway activation (for example, PXR and CAR) in response to chemical exposure. 48 hours after plating, the culture medium was replaced with HepaRG Serum-Free Incudtion Media. Cells were exposed to each test chemical in duplicate and maintained in CO2 incubators for another 48 hours. Chemical plates were thawed to room temperature and 200x concentrations of treatment groups were prepared. 8-point conentration-reponse curves were made with the highest exposure at 100 uM, followed by half-log dilutions, all in 0.5% DMSO. Each test plate contained variouse controls, induction positive controls (1mM phenobarbital), cytotoxicity positive controls ([…] aflatoxin B1), vehicle controls (0.5% DMSO), and total lysis controls (0.5% DMSO). Cell morphology images were taken using an Essen IncuCyte FLR automated microscope, with six 96-well plates imaged in about 24 minutes. Images were captured and exported and JPEG files. Spent culture media was transfered to black-well plates for the LDH assay, and remaining media was sorted at -80 C for later use. Cells were treated with RLT buffer and frozen until shipped for gene expression analysis. Total RNA was isolated from the cell suspension in 75 uL of Buffer RLT (Qiagen, Germantown, MD 20874) by Quintiles/Expression Analysis (Durham, NC) using a custom isolation procedure. Total RNA from each plate well was transferred to a preamplification plate. Fluidigm's 96.96 Dynamic ArrayTM (Fluidigm, Amsterdam, the Netherlands) technology was used for gene expression analyses by quantitative reverse transcription polymerase chain reaction (qRT-PCR, performed by Quintiles/Expression Analysis, Durham, NC)89. Standard TaqManTM Assays (Applied Biosystems/ThermoFisher Scientific, Foster City, CA) were used to assess the expression of 93 genes selected based on their selectivity and sensitivity to important hepatic receptors known to be modulated by environmental chemicals; importance in human hepatocyte functionality; and hepatotoxicity. […]
For the compound `CCCN(CCC)c1c([N+](=O)[O-])cc(C(F)(F)F)c(N)c1[N+](=O)[O-]`, the outcome was inactive.

As to `CC1(C)C(C=C(Cl)Cl)C1C(=O)OCc1cccc(Oc2ccccc2)c1` (stereo not given), the call was inactive.

For the compound `CSC(=O)c1cccc2nnsc12`, the compound was classed as inactive.

Regarding `C[C@]12C[C@H](O)[C@H]3[C@@H](CCC4=CC(=O)CC[C@@]43C)[C@@H]1CC[C@@H]2C(=O)CO`, the outcome was inactive.

Regarding `CC(C)(C)[C@@H](O)[C@@H](Cc1ccc(Cl)cc1)n1cncn1`, the result was inactive.

As to `COC(=O)c1ccccc1C(=O)O`, the call was inactive.

As for `CCNc1nc(N)nc(Cl)n1`, the compound was called inactive.

On to `CCCCC(CC)CN1C(=O)C2C3C=CC(C3)C2C1=O` (stereo not given), for which the outcome was inactive.

Regarding `CCCOC(=O)c1ccc(C(=O)OCCC)nc1`, the compound was called inactive.

On to `CCCCCCC(C)OC(=O)COc1nc(F)c(Cl)c(N)c1Cl` (stereo not given), for which the compound was classed as inactive.

Consider `OB(O)O`, for which the result was inactive.

As a reminder, the AC50 is the concentration giving half of the maximal activity seen. For the compound `CCCCOCCOCCOCc1cc2c(cc1CCC)OCO2`, the AC50 was 9.6 µM (active).

`COCCO`: the compound was called inactive.

Take `O=C(c1ccccc1)C1CCCCC1`: the compound was called inactive.

With `O=C(c1ccc(O)cc1O)c1ccc(O)cc1O`, the result was inactive.

Take `CCOC(=O)c1ccc(O)cc1`: the compound was called inactive.

Turning to `CCCOC(=O)NCCCN(C)C`, the result was inactive.

On to `S=C(S)NCCNC(=S)S.[Mn+2].[S-]C([S-])=NCCN=C([S-])[S-].[Zn+2]`, for which the AC50 was 255 nM (active) and 539 nM (active); the call was inactive.

`c1ccc(Nc2ccccc2)cc1`: the result was inactive.

For the compound `CC(=O)S[C@@H]1CC2=CC(=O)CC[C@]2(C)[C@H]2CC[C@@]3(C)[C@@H](CC[C@@]34CCC(=O)O4)[C@H]12`, the call was inactive.

For `CC(C)CCCCCCc1ccc(O)cc1`, the compound was called inactive.

For `C#C[C@]1(O)CC[C@H]2[C@@H]3CCC4=CC(=O)CC[C@@H]4[C@H]3CC[C@@]21CC`, the result was inactive.

For the compound `CCC(C)OC(=O)N1CCCCC1CCO` (stereo not given), the compound was classed as inactive.

Regarding `CCCCC(CC)COC(=O)c1ccccc1C(=O)O` (stereo not given), the result was inactive.

For `CCCCOC(=O)C(C)Oc1ccc(Oc2ccc(C(F)(F)F)cn2)cc1` (stereo not given), the call was inactive.

Take `COC(=O)CSc1cc(N=c2sc(=O)n3n2CCCC3)c(F)cc1Cl`: the outcome was inactive.

For the compound `CN(C)C(=O)Nc1ccc(Cl)c(Cl)c1`, the AC50 was 83.3 µM (active).

With `O=C(Nc1ccc([N+](=O)[O-])cc1Cl)c1cc(Cl)ccc1O`, the result was inactive.

With `CCCCCOC(=O)COc1cc(N2C(=O)C3=C(CCCC3)C2=O)c(F)cc1Cl`, the outcome was inactive.

Turning to `O=C(O)c1ccccc1`, the compound was called inactive.

Regarding `CCSC(=O)N(CC(C)C)CC(C)C`, the compound was classed as inactive.

As for `N[C@@H](Cc1cc(I)c(Oc2ccc(O)c(I)c2)c(I)c1)C(=O)O`, the compound was called inactive.

Regarding `N#CSCSc1nc2ccccc2s1`, the call was inactive.

As for `C[C@]12CC[C@@H]3c4ccc(O)cc4C[C@@H](CCCCCCCCCS(=O)CCCC(F)(F)C(F)(F)F)[C@H]3[C@@H]1CC[C@@H]2O` (stereo not given in full), the call was inactive.

As to `Oc1ccc(C(c2ccc(O)cc2)C(Cl)(Cl)Cl)cc1`, the AC50 was 78.2 µM (active).

With `O=C(O)C1(C(=O)Nc2ccc(Cl)cc2Cl)CC1`, the outcome was inactive.

Take `C#CCOC(=O)[C@@H](C)Oc1ccc(Oc2ncc(Cl)cc2F)cc1`: the call was inactive.

`CCCCOC(=O)[C@@H](C)Oc1ccc(Oc2ccc(C(F)(F)F)cn2)cc1`: the outcome was inactive.

Regarding `S=C([S-])NCCNC(=S)[S-].[Mn+2]`, the compound was classed as inactive.
